Most compounds without a hit are left out; they make up all but 1.2% or so of the library.
SRC1 inh – inhibitors of human steroid receptor coactivator 1 (SRC1). HEK293 GAL4-SRC1 luciferase reporter, luminescence. inhibition, % at 3.6 µM. 0.12% of 360,000 active. AID 588354;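 active = inhibition above the campaign mean plus 3 SD, with each screening campaign given its own cutoff, cut at about 60% in these data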;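 also: 0% = DMSO treated cells and 100% = gossypol at 36 µM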
Shn3 3UTR inh – inhibitors of Schnurri-3 3'UTR reporter in osteoblasts; Clone20 osteoblast Shn3 3'UTR firefly luciferase, 24 h; inhibition, % at 12.5 µM; 0.52% of 360,000 active;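 active = mean inhibition of at least 75% with every replicate also reaching 75%; inconclusive = mean inhibition at least 75% but some replicate below; inactive = mean inhibition below 75%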;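 also: 0% = median of neutral control wells and 100% = pilot-screen positive control compound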
EBV LMP1 NFkB – Epstein-Barr LMP1 NF-kappaB reporter inhibition | LMP1-induced NF-kappaB luciferase reporter cells, luminescence | inhibition, % at 12.5 µM | 0.69% of 350,000 active | AID 504558; in the data active = inhibition above about 41%; inconclusive = no clear call, values can overlap the other calls;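 also: 0% = neutral control wells and 100% = reference inhibitor control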
SRC2 inh – human SRC2 (NCOA2) inhibition. HEK293 GAL4-SRC2 luciferase reporter, luminescence. inhibition, % at 9 µM. 0.17% of 370,000 active. AID 651957;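 active = inhibition above the mean inhibition of all tested compounds plus 3 SD, set per campaign, cut at about 52% in these data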;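 also: 0% = DMSO treated cells and 100% = cells given Gossypol at 36 µM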
Target sequence (Q15596 whole entry, looked up, the tested form may be a part): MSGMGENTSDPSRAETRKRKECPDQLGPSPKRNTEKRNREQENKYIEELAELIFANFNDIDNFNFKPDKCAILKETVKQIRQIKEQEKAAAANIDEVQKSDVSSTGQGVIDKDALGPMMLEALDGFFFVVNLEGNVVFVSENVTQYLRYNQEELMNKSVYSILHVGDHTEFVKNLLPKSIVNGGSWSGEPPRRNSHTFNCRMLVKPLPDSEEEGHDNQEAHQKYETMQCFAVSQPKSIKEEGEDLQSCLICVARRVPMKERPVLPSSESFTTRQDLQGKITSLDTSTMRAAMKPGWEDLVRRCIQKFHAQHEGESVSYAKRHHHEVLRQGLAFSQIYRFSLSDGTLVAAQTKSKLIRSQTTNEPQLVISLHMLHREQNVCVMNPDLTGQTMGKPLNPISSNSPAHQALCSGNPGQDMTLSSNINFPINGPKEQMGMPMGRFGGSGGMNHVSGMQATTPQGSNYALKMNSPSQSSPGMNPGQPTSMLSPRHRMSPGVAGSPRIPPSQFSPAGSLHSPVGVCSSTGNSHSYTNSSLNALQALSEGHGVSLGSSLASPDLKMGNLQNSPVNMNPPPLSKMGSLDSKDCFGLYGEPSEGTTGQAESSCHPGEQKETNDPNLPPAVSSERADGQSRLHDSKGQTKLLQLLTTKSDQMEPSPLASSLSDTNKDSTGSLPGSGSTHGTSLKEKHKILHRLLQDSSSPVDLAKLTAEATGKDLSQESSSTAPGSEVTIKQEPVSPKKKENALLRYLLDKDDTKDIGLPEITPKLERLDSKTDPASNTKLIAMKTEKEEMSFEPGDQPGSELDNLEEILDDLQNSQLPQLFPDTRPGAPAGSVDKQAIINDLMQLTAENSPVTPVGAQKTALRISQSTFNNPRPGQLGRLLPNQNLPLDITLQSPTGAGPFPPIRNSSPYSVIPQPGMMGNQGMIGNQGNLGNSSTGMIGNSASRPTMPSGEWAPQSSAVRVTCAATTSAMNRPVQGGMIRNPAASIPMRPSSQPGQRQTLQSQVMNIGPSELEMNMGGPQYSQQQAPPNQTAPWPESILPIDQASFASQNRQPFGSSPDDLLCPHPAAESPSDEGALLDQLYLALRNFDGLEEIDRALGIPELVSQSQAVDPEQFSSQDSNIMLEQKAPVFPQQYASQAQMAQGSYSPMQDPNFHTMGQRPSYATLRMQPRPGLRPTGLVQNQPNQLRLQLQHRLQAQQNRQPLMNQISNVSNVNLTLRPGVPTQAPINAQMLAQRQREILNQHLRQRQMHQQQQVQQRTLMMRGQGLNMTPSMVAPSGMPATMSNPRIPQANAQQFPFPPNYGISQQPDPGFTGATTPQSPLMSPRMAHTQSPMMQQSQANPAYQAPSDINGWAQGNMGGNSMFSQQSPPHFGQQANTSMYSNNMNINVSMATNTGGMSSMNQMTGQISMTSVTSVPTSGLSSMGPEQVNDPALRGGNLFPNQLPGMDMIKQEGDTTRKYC
LRH-1 inv ag – inverse agonists of human LRH-1 (NR5A2) | inhibition, % at 3.6 µM | 0.13% of 360,000 active | HEK293T StAR-luciferase reporter, LRH-1 transfected, 24 h;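 active = inhibition above the mean inhibition of all tested compounds plus 3 SD, cut at about 73% in these data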;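 also: 0% = DMSO wells and 100% = reporter-only cells lacking LRH-1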
SRC3 inh – inhibits human SRC3 coactivator. Q9Y6Q9. HEK293 GAL4-SRC3 luciferase reporter, luminescence. inhibition, % at 3.6 µM. 0.17% of 360,000 active. AID 588352;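 active = inhibition above a per-campaign cutoff, the mean of all compounds plus 3 SD, cut at about 60% in these data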;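 also: 0% = DMSO-treated cells and 100% = gossypol-treated cells at 36 µM; higher means less SRC3-driven luciferase light from the GAL4 reporter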
The depositor's hits bear a star; ? = inconclusive; . = no result given.

SMILES | SRC1 inh | Shn3 3UTR inh | EBV LMP1 NFkB | SRC2 inh | LRH-1 inv ag | SRC3 inh
C=CCN1C(=O)[C@@H](CC(=O)NCc2ccccc2)[C@]2(C(=O)OC)CCCCC=C12 | . | . | . | -14.5 | . | .
O=C(O)c1[nH]c2ccccc2c1C(c1cc(Br)ccc1O)c1c(C(=O)O)[nH]c2ccccc12 | -15.3 | 6.7 | 0.1 | 1.4 | 16.7 | -20.0
COc1ccc(-c2nsc3c(N4CCCCC4)ncnc23)cc1 | 53.6 | 61.1 | 31.4 | 33.2 | 39.7 | 43.2
Cc1ccc(NC(=O)c2nc(S(=O)(=O)Cc3ccccc3)ncc2Cl)cc1 | -58.4 | 95.1* | 24.2 | 45.3 | -9.6 | -56.2
CN(C)CCCNC(=O)c1c(N)[nH]c(C(=O)c2ccc(Br)cc2)c1-c1ccc(Br)cc1 | . | . | . | -16.6 | . | .
CCCCN1C(=O)/C(=C/C=C2\Oc3ccccc3N2CC)SC1=S | 10.8 | 12.8 | -1.0 | 3.9 | 1.0 | -1.3
CC(C)CN1C(=O)[C@@]2(CC(=O)N(C)C2c2ccccc2)c2cc(-n3cc(CO)nn3)ccc21 (stereo partly specified) | . | . | . | 5.7 | . | .
CCC(=O)NC(C)c1cc(Cl)c2cccnc2c1O (stereo unspecified) | 9.9 | 91.1* | 11.2 | -6.0 | 4.4 | 12.3
COc1ccc(Cn2c(NC(=O)c3ccccc3)nc(Cc3ccccc3)c2Cc2ccccc2)cc1 | . | . | . | -29.0 | . | .
COc1ccc(Nc2oc(COc3ccccc3OC)nc2C#N)cc1 | 8.6 | 23.8 | 56.4* | 31.6 | 1.2 | 30.9
CCSc1nc(-c2ccccc2)c2cc(Cl)ccc2n1 | -18.9 | 7.6 | -0.9 | -14.9 | -22.3 | -4.4
Cc1ccc(S(=O)(=O)NC(C)c2ccccc2)cc1[N+](=O)[O-] (stereo unspecified) | 5.8 | -15.2 | 50.4* | -0.9 | 4.1 | 12.5
CCCCC[C@H]1CN(Cc2ccc(OC)cc2)C(=O)[C@@H]1CC(=O)NCc1ccccc1 | 9.0 | 88.6* | 8.7 | -2.6 | -9.2 | -8.9
CCOC(=O)Nc1cc(=O)c([N+](=O)[O-])c(N)[nH]1 | . | . | . | -19.1 | . | .
CCOC(=O)C1=NOC(C(=O)NC2CCCC2)(C(=O)C2CC2)C1 (stereo unspecified) | . | . | . | 11.6 | . | .
CCN(c1ccc(OC)cc1)c1ncnc2nc[nH]c12 | 65.6* | 19.7 | 25.5 | 49.3 | 22.1 | 49.4
O=C(Nc1ccc(F)cc1)c1nc(S(=O)(=O)Cc2ccccc2)ncc1Cl | -64.2 | 94.5* | -1.6 | 48.4 | -11.7 | -18.8
CC(C)C[C@@H]1COc2cc(Br)ccc2S(=O)(=O)N1Cc1cn(CCC2OCCCO2)nn1 | . | . | . | 42.5 | . | .
CN(Cc1cnc2nc(N)nc(N)c2n1)c1ccc(C(=O)NC(CCC(=O)O)C(=O)O)cc1C(F)(F)F (stereo unspecified) | 66.6* | 41.9 | 29.6 | -16.4 | 44.6 | 72.5*
CCOc1ccc2nc(NC(=O)Nc3ccccc3)sc2c1 | -83.4 | -27.4 | -64.7 | -88.6 | -165.0 | -92.9
O=C(Nc1ccc(-n2cnnn2)cc1)c1cn2ccccc2n1 | -38.7 | -74.0 | -21.0 | . | -41.1 | -20.0
COC(=O)c1ccc(COc2ccccc2/C=C/C(=O)c2ccc(OCC(=O)O)cc2)cc1 | 2.9 | 0.8 | 68.6* | -8.1 | -13.8 | 13.0
O=C(NCCc1c[nH]c2ccccc12)OCc1cn(-c2cccc(C(F)(F)F)c2)nn1 | . | . | . | -3.3 | . | .
COc1ccc(CNC(=O)N(C)C[C@@H]2OCc3ccccc3-c3c(n(C)c4ccccc34)C(=O)N([C@@H](C)CO)C[C@@H]2C)cc1 | . | . | . | 16.6 | . | .
CC(C)CNc1cccc2c1S(=O)(=O)N(Cc1cn(Cc3ccc(C(F)(F)F)cc3)nn1)Cc1ccccc1O2 | . | . | . | 7.8 | . | .
SMILES | SRC1 inh | Shn3 3UTR inh | EBV LMP1 NFkB | SRC2 inh | LRH-1 inv ag | SRC3 inh
CCCC(=O)N1CCC[C@]2(CC[C@H](CCC#N)O2)C1 | . | . | . | -14.3 | . | .
CCNc1nc(CN2CCOCC2)nc2sc3c(c12)CCC3 | -14.2 | -7.3 | 64.9* | 1.8 | -2.5 | -19.4
O=C(Nc1cccc(Cl)c1)Nc1nccs1 | -49.9 | -13.1 | -11.7 | -20.5 | -47.0 | -37.9
c1ccc(-c2cc(-c3nnc4sc(Cc5cccs5)nn34)[nH]n2)cc1 | . | . | . | -7.3 | . | .
O=C(CCl)N(c1ccccc1)c1c[nH]c2ccccc12 | -29.1 | 94.1* | ? | 40.6 | 55.6 | 12.4
C=CCN1[C@@H](C)COc2cc(N3CCCC3)ccc2S1(=O)=O | . | . | . | 0.3 | . | .
Cc1ccc(C(C)C)cc1NC(=O)Nc1ccc([N+](=O)[O-])cc1 | 3.9 | 86.9* | 10.3 | -17.5 | -2.9 | 0.5
c1ccc(-c2nnc(-c3ccccn3)nn2)nc1 | -123.7 | -40.5 | -1.5 | -59.6 | -125.8 | -83.5
CC(=O)Nc1cc(C(C)C)c(O)c(C(C)C)c1 | 3.5 | 10.3 | 2.4 | 5.0 | 7.8 | 15.2
CCCCCCCCN1C(=O)[C@@H](CC(=O)NCc2ccc(OC)c(OC)c2)C[C@@]2(C(=O)OC)C1=C[C@H](C(C)C)O[C@@H]2C1CC1 | . | . | . | 12.2 | . | .
COc1ccc(C(C(=O)NC2CCCC2)N(C(=O)c2ccoc2C)c2ccc(C)cc2)cc1 (stereo unspecified) | 12.2 | 6.1 | -9.5 | 5.0 | 4.4 | 13.6
Cc1nc(SCC(=O)Nc2nc3ccccc3s2)c(C#N)c(C)c1C | 90.5* | ? | 84.4* | 84.7* | 87.8* | 90.6*
Cc1ccc(C(=O)NCC(=O)N(C)Cc2cccc(F)c2)s1 | 8.1 | -10.7 | 50.7* | -19.4 | -5.2 | 7.5
CCOC(=O)C1(CCOc2ccccc2)CCN(Cc2ccc(OC)c(COC)c2)CC1 | 11.9 | 88.5* | 14.2 | 12.7 | 17.8 | 24.8
COc1cc(SC)ccc1C(=O)Nc1ccc(C)cc1 | -109.6 | -124.2 | -68.6 | -36.7 | -125.2 | -72.7
COc1ccc(C(=O)Nc2ccc(NC(=O)c3ccccn3)cn2)cc1 | -7.9 | -6.8 | 3.6 | -24.1 | -24.4 | -19.2
CCN=C1NN=C(c2cc(C)n(Cc3ccco3)c2C)CS1 | 51.5 | 37.0 | 69.6* | 71.3* | 30.5 | 61.7*
COc1ccc(/C(N)=N/OC(=O)N2CCOCC2)cc1 | -37.9 | -10.3 | 90.2* | -7.9 | 7.1 | 3.7
Cc1ccc2nc3sc(C(=O)N4CCOCC4)c(N)c3cc2c1 | -39.0 | 52.0 | 63.6* | -11.5 | -40.6 | -23.4
COc1ccc(C(C(=O)NC2CCCCC2)N(C(=O)CCl)c2cccc(Cl)c2)cc1 (stereo unspecified) | 17.1 | 92.0* | -1.3 | 16.2 | 15.8 | 69.1*
CCn1c2ccccc2c2cc(C=NNC(=O)c3cc(-c4ccc(OC)cc4)n[nH]3)ccc21 | . | . | . | -32.0 | . | .
Cc1ccc2nc(-c3ccccn3)[nH]c2c1 | -96.5 | -2.1 | 40.7* | 3.5 | -108.4 | -105.0
Cc1ccc(CNC(=O)C2CCN(S(=O)(=O)c3c(C)noc3/C=C/c3ccco3)CC2)cc1 | -1.6 | 26.6 | 83.1* | 13.7 | 0.6 | 5.0
O=c1c2cc3cccnc3nc2ncn1Cc1cccs1 | . | . | . | 11.0 | . | .

Bioassay records as filed in PubChem BioAssay.
